Measured potencies and affinities stand elsewhere.
What was measured:
[1] = tested on: Staphylococcus aureus; conditions: Concentration 20 uM; ASSAY_TEST Inhibition of Bacterial Growth; detection method Absorption (OD600); MEDIA CAMHB; plate type 384well; NBS; CORNING #3640; time 18 hr
[2] = tested on: Escherichia coli; conditions: Concentration 20 uM; ASSAY_TEST Inhibition of Bacterial Growth; detection method Absorption (OD600); MEDIA CAMHB; plate type 384well; NBS; CORNING #3640; time 18 hr

Structure (SMILES)	Inhibition [1] [%]	Inhibition [2] [%]
CCCSc1ccc2[nH]c(NC(=O)OC)nc2c1 [ALBENDAZOLE]	3.05	1.87
Nc1c2c(nc3c1CCC3)CCCC2 [IPIDACRINE]	16.52	5.57
COc1cc(N)c(Cl)cc1C(=O)N[C@@H]1CCN(CCCOc2ccc(F)cc2)C[C@@H]1OC.O [(R,S)-CISAPRIDE MONOHYDRATE]	10.08	2.71
Cc1nc(=O)c2cc(CN(C)c3ccc(C(=O)N[C@@H](CCC(=O)O)C(=O)O)s3)ccc2[nH]1 [RALTITREXED]	9.09	2.78
CNCCCCOc1ccccc1Cc1ccccc1.Cl	10.88	6.1
C[C@@H]1O[C@@H](OC[C@H]2O[C@@H](Oc3c(-c4ccc(O)c(O)c4)oc4cc(O)cc(O)c4c3=O)[C@H](O)[C@@H](O)[C@@H]2O)[C@H](O)[C@H](O)[C@H]1O [RUTIN]	17.86	2.05
Cc1cc2c(s1)Nc1ccccc1N=C2N1CCN(C)CC1 [OLANZAPINE]	9.67	0.45
CC(C)[N+](C)(CCOC(=O)C1c2ccccc2Oc2ccccc21)C(C)C.[Br-] [PROPANTHELINE BROMIDE]	16.95	4.45
COc1ccc(CN2CCN(C(c3ccc(F)cc3)c3ccc(F)cc3)CC2)c(OC)c1OC.Cl.Cl	8.66	-0.33
CCCCNc1cc(C(=O)O)cc(S(N)(=O)=O)c1Oc1ccccc1 [BUMETANIDE]	10.97	5.78
C[C@]12CCC(=O)C=C1CC[C@@H]1[C@@H]2C(=O)C[C@@]2(C)[C@H]1CC[C@]2(O)C(=O)CO [CORTISONE]	18.73	3.83
CC#C[C@]1(O)CC[C@H]2[C@@H]3CCC4=CC(=O)CCC4=C3[C@@H](c3ccc(N(C)C)cc3)C[C@@]21C [MIFEPRISTONE]	11.2	-7.81
C=C(CC)C(=O)c1ccc(OCC(=O)O)c(Cl)c1Cl [ETHACRYNIC ACID]	39.53	0.95
CCN(CC)CCOC(=O)c1ccc(N)cc1.Cl [PROCAINE HYDROCHLORIDE]	7.14	4.36
Cn1ccnc1S [METHIMAZOLE]	17.02	5.86
O=C1CCc2ccc(OCCCCN3CCN(c4cccc(Cl)c4Cl)CC3)cc2N1 [ARIPIPRAZOLE]	-0.8	1.89
NC(=O)c1cnccn1 [PYRAZINAMIDE]	14.57	2
Cc1cnc(NC(=O)C2=C(O)c3ccccc3S(=O)(=O)N2C)s1 [MELOXICAM]	-0.24	7.37
CN1CCC(=C2c3ccccc3CCc3sccc32)CC1.O=C(O)/C=C\C(=O)O	4.8	2.87
CS(=O)(=O)OCCCCOS(C)(=O)=O [BUSULFAN]	14.7	10.16
CC(Oc1c(Cl)cccc1Cl)C1=NCCN1.Cl (centres undefined) [LOFEXIDINE HYDROCHLORIDE]	7.96	0.12
CCC(=O)OCC(=O)[C@@]1(OC(=O)CC)[C@@H](C)C[C@H]2[C@@H]3CCC4=CC(=O)C=C[C@]4(C)[C@@]3(Cl)[C@@H](O)C[C@@]21C [BECLOMETHASONE DIPROPIONATE]	4.92	-8.75
COc1ccc(CC2c3cc(OC)c(OC)cc3CC[N+]2(C)CCC(=O)OCCCCCOC(=O)CC[N+]2(C)CCc3cc(OC)c(OC)cc3C2Cc2ccc(OC)c(OC)c2)cc1OC.O=S(=O)(O)c1ccccc1 (centres undefined)	4.52	6.82
CN1CCC(=C2c3ccccc3C=Cc3ccccc32)CC1.Cl [CYPROHEPTADINE HYDROCHLORIDE]	5.98	6.77
CN1CCN(c2nc3cc(C(F)(F)F)ccc3n3cccc23)CC1.O=C(O)/C=C\C(=O)O.O=C(O)/C=C\C(=O)O	3.37	4.75
CN(C)CCCN1c2ccccc2Sc2ccc(Cl)cc21.Cl [CHLORPROMAZINE HYDROCHLORIDE]	10.22	2.59
CNCC[C@@H](Oc1ccccc1C)c1ccccc1.Cl [ATOMOXETINE HYDROCHLORIDE]	-21.69	5.13

From ChEMBL document CHEMBL4513141, “CO-ADD screening of NIH (USA) - Clinical Collection” (2021)
